# In a collection of fitness landscapes (doi:10.1016/j.celrep.2020.107928):
# Whole data set: some 81,000 sequences, median “one-hybrid fitness for binding parS DNA” near -0.17, cut for the highest 2% near 0.51. Many of the other results were omitted from the sample, so the highest values are more common in it than they were.
# B1: Caulobacter ParB omega fusion; a variant is named by its letters at X, in order, B8GW30 (parent)
# chain: MESVVVGEPGMSEGRRGLGRGLSALLGEVDAAPAQAPGEQLGGSREAPIEILQRNPDQPRRTFREEDLEDLSNSIREKGVLQPILVRPSPDTAGEYQIVAGERAWRAAQRAGLKTVPIMVRELDDLAVLEIGIIENVQRADLNVLEEALSYKVLMEKFERTQENIAQTIGKSXSHVANXMRLLXLPDEVQSYLVSGELTAXHARAIAAAADPVALAKQIIEGGLSVRETEALARKAPNLSAGKSKGGRPPRVKDTDTQALESDLSSVLGLDVSIDHRGSTGTLTITYATLEQLDDLCNRLTRGI
# Variants of: B1
# Test: one-hybrid fitness for binding parS DNA (scaled: cognate 1, non-cognate 0); higher = stronger binding
# Details: with parS DNA site
# How it was run: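 Bacterial one-hybrid selection in E. coli USO rpoZ- hisB- pyrF- with a HIS3 reporter carrying the site 19 bp from the promoter, screening Caulobacter ParB libraries with four specificity codons randomised (NNS). Cells grew 48 hours at 37°C on M9-minus-histidine plus 0.1 mM IPTG and 5 mM 3-AT. Plasmids before and after selection were Illumina-sequenced, three replicate libraries pooled, and variants under 10 reads dropped. Fitness is the log change in variant-to-wild-type read ratio, rescaled to cognate 1, non-cognate 0.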
row,Variant,one-hybrid fitness for binding parS DNA
1,RWLN,0.313
2,RWHN,0.301
3,RWLH,≤ 0.2
4,RWND,≤ 0.2
5,RWGP,≤ 0.2
6,RWGS,0.68
7,RWNS,0.926
8,RWHD,≤ 0.2
9,RWLS,0.8
10,PKTI,≤ 0.2
11,VLLV,≤ 0.2
12,HQHT,≤ 0.2
13,AWSC,≤ 0.2
14,PQNR,≤ 0.2
15,MNVS,≤ 0.2
16,TRQG,≤ 0.2
17,HPNK,≤ 0.2
18,VARE,≤ 0.2
19,RWDS,0.76
20,RWDN,≤ 0.2
21,RWQH,≤ 0.2
22,RWCS,0.756
23,RWDP,≤ 0.2
24,RWRP,≤ 0.2
25,RWRS,0.955
26,RWQS,0.868

row,Variant,one-hybrid fitness for binding parS DNA
1,RWCP,≤ 0.2
2,RWQP,≤ 0.2
3,RWRN,0.401
4,RWCN,≤ 0.2
5,CKLV,≤ 0.2
6,MLGM,≤ 0.2
7,PIWC,≤ 0.2
8,MSNM,≤ 0.2
9,WLDE,≤ 0.2
10,RGVA,≤ 0.2
11,REVA,≤ 0.2
12,RSVA,0.515
13,RPVA,≤ 0.2
14,RCVA,0.581
15,SKAI,≤ 0.2
16,SIHL,≤ 0.2
17,MVSE,≤ 0.2
18,GMRV,≤ 0.2
19,ETNG,≤ 0.2
20,CGAE,≤ 0.2
21,RSKS,0.883
22,RSKH,0.274
23,RCKD,≤ 0.2
24,RCKS,0.836
25,RPKS,≤ 0.2
26,RSKD,≤ 0.2

row,Variant,one-hybrid fitness for binding parS DNA
1,AQTD,≤ 0.2
2,DWLL,≤ 0.2
3,YIPE,≤ 0.2
4,CIRT,≤ 0.2
5,PNRV,≤ 0.2
6,RGLC,0.537
7,RGYC,0.527
8,RGLM,≤ 0.2
9,RGVC,0.445
10,RGKC,0.833
11,RGCF,≤ 0.2
12,RGPC,0.217
13,RGCC,0.534
14,RGLR,≤ 0.2
15,RGKH,≤ 0.2
16,RGCK,≤ 0.2
17,RGIC,0.422
18,ESDG,≤ 0.2
19,QSSQ,≤ 0.2
20,TSPP,≤ 0.2
21,RRPY,0.315
22,GLPL,≤ 0.2
23,LLVN,≤ 0.2
24,YATP,≤ 0.2
25,THMC,≤ 0.2
26,ASRN,≤ 0.2

row,Variant,one-hybrid fitness for binding parS DNA
1,HKPA,≤ 0.2
2,RGHC,0.59
3,RGHY,≤ 0.2
4,RGFC,0.454
5,RGAQ,≤ 0.2
6,RGAC,0.584
7,RGWC,0.504
8,RGRC,0.798
9,RGDC,0.467
10,RGHR,≤ 0.2
11,RGNC,0.716
12,RGNN,0.321
13,RGEC,0.449
14,SREL,≤ 0.2
15,FTNN,≤ 0.2
16,MTRS,≤ 0.2
17,DMPV,≤ 0.2
18,RDMM,≤ 0.2
19,LDNS,≤ 0.2
20,QVVM,≤ 0.2
21,RGQF,≤ 0.2
22,RGQC,0.649
23,RGGM,≤ 0.2
24,RGGR,≤ 0.2
25,RGSC,0.672
26,RGSK,≤ 0.2

row,Variant,one-hybrid fitness for binding parS DNA
1,RGQK,≤ 0.2
2,RGGC,0.594
3,RGSF,≤ 0.2
4,AAYP,≤ 0.2
5,DGHR,≤ 0.2
6,WKKW,0.229
7,LCSR,≤ 0.2
8,YTPT,≤ 0.2
9,AYYS,≤ 0.2
10,SYRV,≤ 0.2
11,VSYR,≤ 0.2
12,NTNS,≤ 0.2
13,RWLA,0.384
14,NALA,≤ 0.2
15,RCLA,0.609
16,DTLA,≤ 0.2
17,NTLA,≤ 0.2
18,RMLA,0.609
19,RPLA,≤ 0.2
20,NMLA,≤ 0.2
21,RALA,0.612
22,RTLA,0.595
23,PNHR,≤ 0.2
24,LLEW,≤ 0.2
25,GIRG,≤ 0.2
26,DQFS,≤ 0.2

row,Variant,one-hybrid fitness for binding parS DNA
1,PYSY,≤ 0.2
2,GART,≤ 0.2
3,NSRV,≤ 0.2
4,IMIV,≤ 0.2
5,ICQC,≤ 0.2
6,DLLA,≤ 0.2
7,RELA,≤ 0.2
8,RDLA,≤ 0.2
9,RNLA,0.452
10,DHLA,≤ 0.2
11,RFLA,0.533
12,SFLA,≤ 0.2
13,RHLA,0.533
14,NHLA,≤ 0.2
15,RLLA,0.605
16,RSLA,0.591
17,DFLA,≤ 0.2
18,YYAL,≤ 0.2
19,HRNR,≤ 0.2
20,VLTI,≤ 0.2
21,QANF,≤ 0.2
22,MFMS,≤ 0.2
23,QQVT,≤ 0.2
